# In PubChem BioAssay AID686978 (National Center for Advancing Translational Sciences (NCATS), 2013):
# The whole screen tested about 420,000 compounds, of which about 64,000 (15%) were called active. Another 27% or so got no clear call; they are omitted. The call rests on the fitted dose curve; in most records, active means well fitted inhibition curve with a large enough effect; inconclusive means small, poorly fitted or top-dose-only effect; inactive means flat fitted curve, though single readings scatter. The list is a sample of the results.
# Assay: qHTS for Inhibitors of human tyrosyl-DNA phosphodiesterase 1 (TDP1): qHTS in cells in absence of CPT; further: nearly all actives have a fitted effect of over 55% in size
# Conditions: DT40 Tdp1-/- hTDP1 cells, no CPT, ATP luminescence, 48 h; activity change, negative = growth inhibition: at 46.2 µM (top of the series)
# Summary of the method: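 Seeded 400 DT40-hTDP1 cells/well (vehicle DMSO, no 20 nM CPT); pinned compounds; ≥48 hr at 37 °C; CellTiter-Glo luminescence as viability measure.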
# On the % scale 0 is the no-effect control and ±100 the full control effect; potency means the concentration at half of the fitted maximal effect.
SMILES,"activity change, negative = growth inhibition",Potency
CCOc1ccc(N(CC)S(=O)(=O)N2CCCC(C(=O)Nc3ccc(C(C)=O)cc3)C2)cc1 (stereo unspecified),,23.1 µM (active)
CC(=O)N/C(=C/c1ccc(Cl)cc1)C(=O)NCCc1c[nH]c2ccccc12,-27.7% (inactive),
CN(C)c1ccc(/C=N/Nc2cc(N3CCOCC3)nc(N3CCOCC3)n2)cc1,-4.47% (inactive),
COc1ccccc1/C=C/C=N/NC(=O)CN1CCN(Cc2ccccc2)CC1,-25.1% (inactive),
COc1ccc(NC(=O)CCC(=O)Nc2nnc(C3CCCCC3)s2)cc1,-8.09% (inactive),
O=C1Cc2cc(S(=O)(=O)Nc3ccc(OC(F)(F)F)cc3)cc3c2N1CCC3,,18.4 µM (active)
Cc1ccc(S(=O)(=O)c2ccc(Cl)cc2)cc1S(=O)(=O)NC(C(=O)O)C(C)C (stereo unspecified),-8.65% (inactive),
Cc1cc(C(C)(C)C)cc(S(=O)(=O)Nc2ccc(C(=O)O)cc2)c1C,-0.652% (inactive),
COc1ccccc1CNC(=O)CCCN1C(=O)NC2(CCCC2)C1=O,-6.56% (inactive),
CCOc1ccc(C(=O)N2CCN(CCc3ccccn3)CC2)cc1,-26.6% (inactive),
CC(C)[C@@H](NC(=O)OC(C)(C)C)C(=O)NCC1CCC(C(=O)N[C@@H](Cc2ccccc2)C(=O)O)CC1 (stereo partly specified),-10.5% (inactive),
CCN(c1ccccc1)S(=O)(=O)c1ccc2[nH]c(=O)[nH]c2c1,-5.25% (inactive),
N#C/C(=C/c1cccc([N+](=O)[O-])c1)c1nnc2n1CCCCC2,,13 µM (active)
COc1ccc(NC(=S)Nc2ccccc2Cl)cn1,2.18% (inactive),
O=C(NCCN1C(=O)C2C3C=CC(C3)C2C1=O)Nc1ccccn1 (stereo unspecified),-7.04% (inactive),
CC[C@]1(C(=O)OC)[C@H]2C(=O)N(C)C(=O)[C@H]2[C@H]2CN(C)C(=NCc3ccccc3)N21,-2.94% (inactive),

SMILES,"activity change, negative = growth inhibition",Potency
N#Cc1c(-c2ccc(Cl)cc2)c2c([nH]c1=S)CCCC2,-8.76% (inactive),
COc1ccc(-n2c(=O)c(C)nc3cnc(N4CCOCC4)nc32)cc1,-11.1% (inactive),
OCCc1ccc(NCCc2ccco2)cc1,-7.84% (inactive),
CSCCC(NC(=O)COc1ccccc1)C(=O)Nc1ccc(C)cc1 (stereo unspecified),-28.3% (inactive),
Cc1ccccc1-c1n[nH]c(=S)n1C,16.2% (inactive),
CCC(C)Cn1c(O)cc2nn(-c3nc4ccccc4s3)c(=O)c-2c1C (stereo unspecified),,18.4 µM (active)
CCN(CC)S(=O)(=O)c1ccc2[nH]c(=O)cc(C(=O)N(C)C3CCS(=O)(=O)C3)c2c1 (stereo unspecified),14.9% (inactive),
CCOC(=O)Cn1nnnc1C,-9.63% (inactive),
CCOC(=O)N1CCN(C(=O)C2CC(c3ccc(F)cc3)=NO2)CC1 (stereo unspecified),-2.5% (inactive),
Cc1ccc(S(=O)(=O)N[C@@H](Cc2ccccc2)C(=O)N2CCC(C(=O)N[C@H](C(=O)O)C(C)O)CC2)cc1 (stereo partly specified),10.3% (inactive),
Cc1cc(N/N=C\c2ccc(Br)cc2)nc(-n2nc(C)cc2C)n1,,2.91 µM (active)
Cc1ccc(C)c(NC(=O)COC(=O)c2nn(C)c(=O)c3ccccc23)c1,8.08% (inactive),
COc1cc(NS(=O)(=O)c2ccc3c(c2)OCC(C(=O)N2CCCC2)O3)cc(OC)c1 (stereo unspecified),,20.6 µM (active)
COc1ccccc1NC(=O)C1=C(C)NC2=C(C(=O)CCC2)C1c1ccc(C)o1 (stereo unspecified),-2.13% (inactive),
COc1ccccc1C(=O)NC(CCSC)C(=O)NNC(=O)c1csc(N2CCOCC2)n1 (stereo unspecified),-22% (inactive),
